About 120 (3.5%) of roughly 3,400 compounds were called active. How the calls were made is not given here. These entries were drawn from the full list. Measured potencies and affinities stand elsewhere.

The nature of the test: viability loss in HepG2 hepatoma cells – cell-based, ATP luminescence, cherry-pick, activator set 2, cytotoxicity control, dose response (AID 1053143). Particulars: CellTiter-Glo ATP luminescence, 72 h; series mostly up to 26 µM. On the technique in general: ATP-based viability assays read luminescence as a measure of living cells.
`O=C(NC(=O)c1ccccc1)Nc1ccccc1`: the activity change, negative = cytotoxicity entry is “inactive”.
With `CCCC(=O)Nc1ccc(C#Cc2ccccc2)cc1`, the activity change, negative = cytotoxicity entry is “inactive”.
In the case of `Cc1ccc(NC(=O)c2ccc(OC(=O)c3cc4ccccc4o3)cc2)cc1`, the activity change, negative = cytotoxicity entry is “inactive”.
As to `CCOC(=O)C1=C(C)NC(=O)C(C(N)=O)C1c1ccccc1` (stereo unspecified), the activity change, negative = cytotoxicity result is “inactive”.
Regarding `O=C(NC1CC1)C1Nc2ccc(OC(F)(F)F)cc2C2C=CCC12` (stereo unspecified), the activity change, negative = cytotoxicity entry was “inactive”.
Next, `O=C(Nc1ccc2c(c1)nc1n2CCOC1)c1ccccc1`: “inactive”.
In the case of `O=C(Nc1nc2ccccc2[nH]1)c1cccc(Cl)c1`, the activity change, negative = cytotoxicity result was “inactive”.
On to `COc1cccc(NC(=O)c2cccc(Cl)c2)c1`, for which the activity change, negative = cytotoxicity entry is “inactive”.
As for `COc1ccc2cc3cc(C(=O)N4CCCCC4C)oc3nc2c1` (stereo unspecified), the activity change, negative = cytotoxicity entry was “inactive”.
Next, `Cc1nn(Cc2ccccc2)c(Cl)c1C(=O)NCCc1ccccc1`: “inactive”.
Next, `CCCn1cnc2cc(NC(=O)c3cccs3)ccc21`: “inactive”; `COc1cccc2oc3cc(C#Cc4ccccn4)ccc3c(=O)c12`: “inactive”.
Turning to `O=c1c2ccccc2oc2cc(C#Cc3ccccn3)ccc12`, the activity change, negative = cytotoxicity entry was “inactive”.
Consider `O=[N+]([O-])c1cc(Cl)ccc1-c1nc(-c2ccccc2)no1`, for which the activity change, negative = cytotoxicity result is “inactive”.
Take `Fc1ccc(-c2cn3cc(C(F)(F)F)cc(Cl)c3n2)cc1`: the activity change, negative = cytotoxicity result was “inactive”.
Next, `O=C(CCCCn1c(=O)[nH]c2ccsc2c1=O)NCCc1ccccc1`: “inactive”.
Next, `C[C@@H]1ON(C)[C@H]2C[C@H]3c4cc(-c5cc6ccccc6o5)ccc4CCN3C[C@@H]12`: “inactive”.
For `O=C(N/N=C/c1ccc2c(c1)OCO2)c1ccc(Br)o1`, the activity change, negative = cytotoxicity result was “inactive”.
As to `Cc1occc1C(=O)N/N=C/c1ccc(OCc2ccccc2)cc1`, the activity change, negative = cytotoxicity entry is “inactive”.
With `O=C(NN=Cc1ccc2c(c1)OCO2)c1ccccc1`, the activity change, negative = cytotoxicity result is “inactive”.
Next, `COc1cccc(/C=N/NC(=O)c2ccoc2C)c1`: “inactive”; `O=C(CSc1nnc(-c2ccncc2)o1)Nc1cc(F)ccc1F`: “inactive”; `CN(C)c1ccc(-c2ccccc2)nn1`: “inactive”.
Take `CCC(=O)NC1=C(Nc2ccc(N)cc2)C(=O)c2ccccc2C1=O`: the activity change, negative = cytotoxicity entry was “inactive”.
As for `CCc1ccc(NCc2nc3ccccc3c(=O)[nH]2)cc1`, the activity change, negative = cytotoxicity entry was “inactive”.
For `COCC(=O)OCc1cc2cccc(C)c2[nH]c1=O`, the activity change, negative = cytotoxicity result was “inactive”.
As for `Cc1ccc(N2CC(C(=O)Nc3ccc4c(c3)OCCO4)CC2=O)cc1` (stereo unspecified), the activity change, negative = cytotoxicity entry is “inactive”.
`O=C(CN1CCOCC1)Nc1ccc(C2CCCCC2)cc1`: the activity change, negative = cytotoxicity result is “inactive”.
For `Cc1cc(C(=O)NC2CCCCCCC2)ccc1[N+](=O)[O-]`, the activity change, negative = cytotoxicity result is “inactive”.
For `COc1ccc(/C=C/C(=O)c2ccccc2)c(OC)c1`, the activity change, negative = cytotoxicity entry was “inactive”.
In the case of `COc1ccc2nc(-c3ccccc3)[nH]c2c1`, the activity change, negative = cytotoxicity entry was “inactive”.
Take `Cc1cc(NC(=O)c2ccc3nccnc3c2)ccc1Br`: the activity change, negative = cytotoxicity result was “inactive”.
In the case of `Cc1ccnc(NC(=O)c2ccc(S(=O)(=O)N3CCC(C)CC3)cc2)c1`, the activity change, negative = cytotoxicity entry is “inactive”.
On to `O=C(NC1=NCCS1)c1ccc(OCC2CCCO2)cc1` (stereo unspecified), for which the activity change, negative = cytotoxicity entry is “inactive”.
In the case of `Cc1ccc(NC(=O)c2ccc(OCC3CCCO3)cc2)cc1Cl` (stereo unspecified), the activity change, negative = cytotoxicity entry was “inactive”.
Next, `COc1cc(Cl)ccc1OCc1cc(C(=O)NC(C)Cc2cnccn2)no1` (stereo unspecified): “inactive”.
With `Cc1ccc(NC(=O)Nc2cccc(C)n2)c(C)c1`, the activity change, negative = cytotoxicity entry was “inactive”.
As for `Oc1cccc(Nc2nc(O)c(/C=C3\C=Nc4ccccc43)s2)c1`, the activity change, negative = cytotoxicity result was “inactive”.
Next, `COc1ccc(-c2csc(N(CC3CCCO3)C(=O)c3ccc(C)cc3)n2)cc1` (stereo unspecified): “inactive”.
Next, `CC(C)CN1CCC(=O)N(CCSc2ccccc2)CC1`: “inactive”; `O=[N+]([O-])c1ccc(NN=Cc2ccc(O)cc2)nc1`: “inactive”; `Clc1ccc(/C=N/Nc2ccccn2)cc1`: “inactive”.
In the case of `COc1ccc(N2CCN(c3ccc(NC(=O)/C=C\C(=O)O)cc3)CC2)cc1`, the activity change, negative = cytotoxicity entry is “inactive”.
Next, `COC(=O)c1sc(-c2ccc(C(C)(C)C)cc2)cc1NC(=O)c1ccccc1C(=O)O`: “inactive”.
Next, `CC1CCC(C(C)C)C(=O)/C1=C/c1ccc(N)cc1` (stereo unspecified): “inactive”; `Cn1c(=NN=Cc2ccccc2OCCO)sc2ccccc21`: “inactive”.
Consider `COc1ccc(-c2cn(Cc3ccc(C(N)=O)cc3)c(-c3ccncc3)n2)cc1`, for which the activity change, negative = cytotoxicity entry was “inactive”.
For the compound `COc1ncccc1-c1nnn(-c2ccccc2)n1`, the activity change, negative = cytotoxicity entry is “inactive”.
Next, `COc1ncccc1-c1nnn(-c2ccc(C)cc2)n1`: “inactive”.
With `CCCCn1c(SCC2CCCCO2)nc2cc(S(N)(=O)=O)ccc21` (stereo unspecified), the activity change, negative = cytotoxicity entry is “inactive”.
For `O=C(Cn1nnc2ccccc21)c1ccc(Cl)cc1`, the activity change, negative = cytotoxicity entry was “inactive”.
On to `c1ccc(-n2ncc3c(NCCN4CCOCC4)ncnc32)cc1`, for which the activity change, negative = cytotoxicity result was “inactive”.
With `Cn1c(=O)c(C(=O)NCC2CCCO2)c(O)c2ccccc21` (stereo unspecified), the activity change, negative = cytotoxicity result was “inactive”.
As to `COc1ccccc1C(=O)Nc1nnc(SCC(=O)NCC2CCCO2)s1` (stereo unspecified), the activity change, negative = cytotoxicity entry is “inactive”.
Consider `CC1(c2ccccn2)Nc2ccccc2-c2nc3ccccc3n21` (stereo unspecified), for which the activity change, negative = cytotoxicity result was “inactive”.
As for `NC(=O)c1ccccc1NC(=O)/C=C/c1ccccc1`, the activity change, negative = cytotoxicity entry was “inactive”.
Regarding `Cc1ccc(C(=O)Nc2nc3c(s2)CCCC3)o1`, the activity change, negative = cytotoxicity entry was “inactive”.
For `COC(=O)c1c(NC(=O)c2ccc(C)o2)sc2c1CCCCC2`, the activity change, negative = cytotoxicity entry was “inactive”.
Consider `Cc1cccc(Cc2cnc(NC(=O)c3ccc(C)o3)s2)c1`, for which the activity change, negative = cytotoxicity entry was “inactive”.
For the compound `O=C(Nc1nccs1)c1ccc(-c2ccc(F)cc2)o1`, the activity change, negative = cytotoxicity entry was “inactive”.
Next, `CCCCN(C(=O)Cc1cccs1)c1nnc(-c2cccnc2)s1`: “inactive”.

These data come from PubChem BioAssay AID1053143 (Broad Institute, 2014).
